# Reference: PubChem BioAssay (NCI)
# The panel holds about 83,000 compounds, 20% with a hit somewhere; the sample as a whole holds those more often.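 Single-concentration screen, 48 h exposure, 96-well plates. Endpoint: percent growth. Below 10 = active.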 Unmarked numbers belong to inactive results. The source made the active and inactive calls.
# Columns and labels:
# Experiment in all cases: NCI-60 one-dose screen, 48 h (100 = growth as untreated, 0 = no growth, -100 = all killed)
# Details in all cases: 10 µM unless noted
# T-47D breast = system: T-47D breast
# BT-549 breast = system: BT-549 breast
# MDA-MB-435 melanoma = system: MDA-MB-435 melanoma
# SW-620 colon = system: SW-620 colon
# MCF7 breast = system: MCF7 breast
# HCT-116 colon = system: HCT-116 colon
# HCC-2998 colon = system: HCC-2998 colon
# KM12 colon = system: KM12 colon
SMILES,growth (T-47D breast),growth (BT-549 breast),growth (MDA-MB-435 melanoma),growth (SW-620 colon),growth (MCF7 breast),growth (HCT-116 colon),growth (HCC-2998 colon),growth (KM12 colon)
COC(=O)[C@@H](Cc1c[nH]c2ccccc12)NC(=O)CCCCOc1cc(O)c2c(=O)cc(-c3ccccc3)oc2c1,59.7%,90.7%,91.6%,95.8%,94.9%,92.1%,96.5%,95.3%
N#Cc1nc(-c2ccccc2)oc1N1CCC(C2(C(F)(F)F)N=N2)CC1,95.6%,136%,101%,98.8%,89.1%,104%,107%,96.2%
CSc1ccc(C(=NNS(=O)(=O)c2ccc(C)cc2)c2ccc(Cl)cc2)cc1,89.7%,118%,106%,102%,88.2%,98.2%,103%,97.1%
O=C(CSc1nc2ccccc2c(=O)n1CCc1ccccc1)Nc1ccc(S(=O)(=O)Nc2ccc(Cl)nn2)cc1,88.6%,98.9%,99.8%,91.3%,79.7%,93.4%,102%,98.8%
C#CCOc1cccc(/C(N)=N/C(N)=N/c2nc3ccccc3s2)c1,72.3%,91.7%,104%,105%,74.2%,80.4%,109%,78.7%
O=C(/C=C/c1cccc(F)c1)c1cccc(OCCCOc2cccc(C(=O)/C=C/c3cccc(F)c3)c2)c1,69.8%,72.1%,99.8%,14.3%,10.2%,-80.3% (active),44.2%,32.6%
COc1cc(C(=O)c2cc(C(C)=O)c3ccc(C)cn23)cc(OC)c1OC,37.9%,53.1%,-12.7% (active),32.4%,14.8%,18.4%,61.6%,28.6%
CN(C)CCCOc1ccc(C(=C(c2ccccc2)C2CCCC2)c2ccc(OCCCN(C)C)cc2)cc1,-76.6% (active),-83.3% (active),-62.8% (active),-34.2% (active),-65.8% (active),-44.7% (active),-83.9% (active),-96.9% (active)
CN1CCN(Cc2ccc(NC(=O)c3cncc(C#Cc4cnc5ccc(O[C@@H]6CCOC6)nn45)c3)cc2C(F)(F)F)CC1,-29.2% (active),-81.9% (active),-97.6% (active),-28% (active),-68.1% (active),-73.1% (active),-85% (active),-82.4% (active)
CN1CCN(CC#CCn2c3c(c4ccccc42)C[C@]2(C)[C@H]4CC=C5[C@@H]6CC(C)(C)CC[C@]6(C(=O)N6CCOCC6)CC[C@@]5(C)[C@]4(C)CC[C@H]2C3(C)C)CC1,78.7%,96.2%,82.7%,11.6%,-3.42% (active),22%,85.4%,66%
CNC(=O)c1cc(-c2ccc(NC(=S)Nc3cccc(C(F)(F)F)c3)cc2)nc2cccnc12,102%,104%,95.9%,96.8%,80.3%,103%,116%,98.8%
CC(C)=CCC[C@](C)(O)[C@H]1CC[C@]2(C)[C@@H]1CC[C@@H]1[C@@]3(C)CC[C@H](N)C(C)(C)[C@@H]3CC[C@]12C,107%,98.8%,94.2%,8.73% (active),3.07% (active),-28.2% (active),63.3%,48.9%
CC1=C(C)C(=O)C(Nc2ccc3c(c2)OCO3)=C(Br)C1=O,30.3%,107%,103%,107%,77.5%,85.6%,105%,97.4%
Nc1nc(=O)n([C@H]2C[C@H](O)[C@@H](CO)O2)cc1C=O,113%,116%,110%,107%,96.1%,91.3%,87.7%,103%
CS(=O)(=O)c1ccc(/C(=N/N=C(N)N)c2ccc(F)cc2)cc1,94.4%,98%,11.4%,59.9%,15.1%,33.7%,90.3%,58.2%
O=C(/C=C/c1ccccc1Cl)Nc1ncc(Cc2cc(Cl)ccc2Cl)s1,29.9%,32.5%,-26.6% (active),14.3%,16.6%,17.3%,57.8%,22.1%
O=C(CSc1nc2ccccc2c(=O)n1-c1ccccc1)N/N=C/c1ccc(Oc2ccc(Cl)cc2)cc1,82.5%,69.9%,84.6%,43.1%,64.5%,5.62% (active),95.4%,83.7%
O=C(/C=C/c1csc(Br)n1)NO,8.14% (active),80.7%,5.36% (active),10.2%,24.6%,5.92% (active),29.2%,34.9%
CCN1CCN(c2ccc(NC(=O)Nc3ccc4c(ccn4-c4ccnc(C(=O)NC)c4)c3)cc2C(F)(F)F)CC1,90.5%,73.6%,70.4%,-56.2% (active),5.65% (active),58.6%,93.9%,36.4%
C=C(C)[C@@H]1CC[C@]2(C(=O)N3CCN(C)CC3)CC[C@]3(C)[C@H](CC[C@@H]4[C@@]5(C)CC[C@H](OP(=O)(OCC)OCC)C(C)(C)[C@@H]5CC[C@]43C)[C@@H]12,87.8%,93.9%,94.2%,82%,68.9%,24%,94.4%,94.4%
c1ccc(-c2cn3c(-c4c[nH]c5ccccc45)csc3n2)cc1,31.9%,41.4%,74.7%,72.1%,40.3%,64.5%,71.3%,44.7%
O=C(CSc1nnc(-c2cccs2)n1-c1ccccc1)Nc1ccccc1,78.4%,85.5%,57.9%,87.2%,80.3%,75.4%,111%,84.8%
O=C(/C=C/c1cc(Cl)ccc1Cl)Nc1ncc(Cc2ccc(Cl)cc2)s1,63.8%,-46.5% (active),-37% (active),20.8%,16.2%,2.67% (active),13.3%,13.1%
COc1ccc(-c2cc(-c3ccc(N(C)C)cc3)n3c(n2)nc2ccccc23)cc1,2.27% (active),40.1%,74.3%,76.9%,40.7%,15.8%,84.2%,62.3%
Cn1c2nc3ccccc3c-2cc2ccccc21,37.4%,101%,39.5%,28.3%,10.9%,22.1%,52.9%,31.8%
O=C(N/N=C\c1ccc([N+](=O)[O-])cc1)c1ccc2nc(-c3ccc(Br)cc3)[nH]c2c1,9.87% (active),6.72% (active),23.9%,5.34% (active),-4.44% (active),-37.2% (active),5.66% (active),11.7%
CC(C)Sc1nc(-c2ccccc2)c(C#N)c(N2CCOCC2)n1,68.5%,111%,88%,74.2%,72.8%,43.5%,69.5%,88.3%
CN1CCN(Cc2ccc(NC(=O)c3cncc(C#Cc4cnc5ccc(OCC6COC6)nn45)c3)cc2C(F)(F)F)CC1,-1.42% (active),-71.5% (active),-92.3% (active),-29.8% (active),-70.8% (active),-78.6% (active),-77.4% (active),-73.6% (active)
CN1CCN(c2ccc(Nc3nc(NCCCNS(=O)(=O)c4cccc(F)c4)c4sccc4n3)cc2)CC1,22.8%,42.7%,14.1%,46.5%,25.7%,11.1%,37.9%,54%
CN1CCN(c2ccc(Nc3nc(NCCNC(=O)c4ccc(F)cc4)c4sccc4n3)cc2)CC1,18.2%,56.1%,46.9%,75.2%,41%,22%,70.4%,65.4%
